The full list was thinned out, with hits kept by preference.
PI4K2A inh: PI4K2A (human) kinase inhibition; Q9BTU6; purified PI4K2A, ADP-Glo luminescence, 1 h; active compounds read low; activity change, negative = inhibition, % at 76.9 µM; 420,000 compounds, 0.13% hits; in the data active = activity change below about -50%; inconclusive = mostly about -30% to -49%;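 also: -100% = wells without enzyme as full effect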
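In this quantitative HTS, ADP production by PI4K2A was quantified luminescently after 1 h at ambient temperature; 100 microM adenosine served as plate-quality control.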
PI5P4Ka inh: blocks human PI5P4K alpha kinase activity; PI5P4Kalpha enzyme, ADP-Glo luminescence, 60 min; active compounds read low; max response, %; 330,000 compounds, 1.2% hits; AID 652105; active = max response of -50% or lower; inconclusive = between -30% and -50%; inactive = -30% or higher; also: value at the top dose of about 77 µM
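Controls without substrate or without enzyme flank wells where PI5P4Kalpha converts substrate using 5 microM ATP (final). Incubation lasts 60 minutes at room temperature; ADP formed is read by ADP-Glo luminescence.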
Pin1 inhibitor: inhibitors of human Pin1. AID 504891. Q13526. 390,000 compounds, 0.009% hits. Pin1 FP peptide displacement, HiFluor488, 10 min. Potency, µM (series often up to 115 µM), inactives show at the top dose activity, negative = inhibition, actives largely listed as inhibitors; active = well fitted inhibition curve with a large enough effect in the polarisation, with a control signal flat, not every such curve was filed as active; inconclusive = small, poorly fitted or top-dose-only effect, or effect the other way, or a change in a side signal; inactive = no such curve, though single readings can be large or run the other way; the % refers to the polarisation; also: potency is read from the fitted curve at half-maximal effect
Target sequence (Q13526 whole entry, looked up): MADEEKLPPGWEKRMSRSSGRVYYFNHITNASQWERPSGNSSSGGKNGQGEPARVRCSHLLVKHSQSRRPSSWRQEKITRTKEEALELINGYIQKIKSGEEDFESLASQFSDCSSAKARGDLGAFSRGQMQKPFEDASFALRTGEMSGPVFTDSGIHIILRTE
Tb PGK inh: blocks T. brucei phosphoglycerate kinase; Potency, µM (top dose mostly 57.5 µM), for inactives: at the top dose activity change, negative = inhibition, hits mostly inhibitors; 380,000 compounds, 0.043% hits; PGK/GAPDH coupled, Kinase-Glo luminescence, 60 min; active = well fitted inhibition curve with a large enough effect; inconclusive = small, poorly fitted or top-dose-only effect; inactive = no such curve, though single readings can be large or run the other way; also: potency is read from the fitted curve at half-maximal effect; nearly all actives have a fitted effect of over 60% in size
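Luminescent ATP detection (Kinase-Glo Plus) follows a 60-minute room-temperature incubation, with wells lacking PGK as controls. Buffer: 100 mM TEA (pH 7.6), 5 mM MgCl2, 0.01% Tween-20. Coupling enzyme GAPDH (100 nM final) supplies unstable 1,3-BPG in-well.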
* marks the source's active call; other numbers are inactive results; i = inactive; ? = inconclusive; . = no result shown; [ ] = remark or other dose. Unless noted, % is scaled to controls: 0 for no effect and ±100 for the full control effect.

SMILES	PI4K2A inh	PI5P4Ka inh	Pin1 inhibitor	Tb PGK inh
COc1ccccc1/C=c1\sc2nc(-c3ccccc3OC)nn2c1=O	115.2	9.2	13.0%	28.7%
COc1cc(/C=C2/C(=N)N3C(=NC2=O)SN=C3S(C)(=O)=O)ccc1OS(=O)(=O)c1ccc(C)cc1	-7.0	-79.1*	3.6%	-9.5%
C#CCOCCOCCOCCNc1nc(N2CCN(C(=O)Cn3cc(CCCN=C(N)N)nn3)CC2)nc(N2CCN(C(=O)[C@H]([C@@H](C)CC)n3cc(CCCCN)nn3)CC2)n1	2.8	-9.4	1.7%	-0.5%
CC(=O)N[C@@H](CO)C(=O)N[C@@H](CC(=O)O)C(=O)N[C@@H](CCCCN)C(=O)N1CCC[C@H]1C(=O)O	4.1	.	.	.
O=C1C=C(N2CCOCC2)c2ccccc2C1=O	-74.8*	-7.8	-21.7%	-21.8%
Cc1cccc(NC2=C(NC(=O)c3ccccc3)C(=O)c3ccccc3C2=O)c1	-18.2	-61.9*	?	-15.3%
CCOC(=O)CSc1nc2sc(C(=O)O)c(C)c2c(=O)[nH]1	-6.1	-75.9*	2.6%	-3.8%
COC(=O)CCC(=O)OC1(C)C(=O)C2=CN(Cc3ccc(OC)cc3)C(c3ccc(OC)cc3)=CC2=C(Br)C1=O (centres undefined)	-9.4	-12.6	?	-3.2%
C#CCOCCOCCOCCNc1nc(N2CCN(C(=O)CCCCCCCCCCNC(=O)[C@H]([C@@H](C)CC)n3cc(CCCCCN)nn3)CC2)nc(N2CCN(C(=O)CCCCCCCCCCNC(=O)[C@H](CCCCN)n3cc(CCCC(=O)O)nn3)CC2)n1	-3.0	?	5.0%	-5.6%
COc1cccc(/C=C/C(=O)OCC(=O)NCCC2=CCCCC2)c1	-2.0	-64.7*	?	5.0%
C#CCOCCOCCOCCNc1nc(N2CCN(C(=O)CCCCCCCCCCNC(=O)[C@H](CCCCN)n3cc(C)nn3)CC2)nc(N2CCN(C(=O)CCCCCCCCCCNC(=O)[C@H](CCCCN)n3cc(CCCC(=O)O)nn3)CC2)n1	0.5	-53.7*	3.8%	10.4%
O=C(NCc1noc2ccccc12)Nc1ccc(F)cc1F	-3.6	.	?	-6.7%
COc1ccc(C(=O)/C=C(\C)Nc2ccc(NC(C)=O)cc2)cc1	-2.3	.	-8.9%	-8.4%
COc1ccc(Br)cc1/C=c1\sc2nc(-c3ccco3)nn2c1=O	28.5	-58.7*	.	?
Nc1nc(-c2ccccc2)c(CCCOc2ccc(NC(=O)CBr)cc2)c(=O)[nH]1	-9.7	-59.5*	8.4%	i
COc1ccc(-c2cc3nc[nH]c(=O)c3s2)cc1	-16.3	-11.7	9.1%	i
Cc1cccc(OCc2nnc(SCC(=O)c3c(N)n(C4CC4)c(=O)[nH]c3=O)o2)c1	2.7	0.1	2.3%	-7.4%
COc1ccc2nc(N3C(=O)C(O)=C(C(=O)c4ccco4)C3c3ccccc3OC)sc2c1 (centres undefined)	-0.3	-5.3	0.6%	-0.8%
Oc1ccc(-c2csc(Nc3cccc4ccccc34)n2)cc1O	-5.4	-54.7*	3.0%	-4.2%
Cc1ccc(N2CCN(S(=O)(=O)c3ccc4c(c3)CC(=O)N4)CC2)cc1	.	.	21.3%[230 µM]	.
COC(=O)C1=C(C)N(CCCC(=O)O)C(=O)NC1c1ccccc1Cl (centres undefined)	-0.3	-82.0*	-8.1%	i

Source: PubChem BioAssay
